L3MBTL1 inh-1: L3MBTL1 (human) inhibition | Potency, µM (doses to about 57.1 µM), for the others: at the highest dose activity, negative = inhibition, usual class: inhibitors | AlphaScreen L3MBTL1–H3K9me1 peptide binding | hit rate 0.66% among 230,000 | Q9Y468; further: on the % scale 0 is the no-effect control and ±100 the full control effect; nearly all actives have a fitted effect of over 60% in size
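AlphaScreen assay: L3MBTL1 (50 nM final) was preincubated 30 min at room temperature with biotinylated H3(1-15)K9me1 peptide (75 nM final), then 30 min with library compounds; streptavidin donor and nickel chelate acceptor beads (10 ug/mL final) added, 30 min dark.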
RECQ1 helicase: inhibitors of human RECQ1 DNA helicase. RECQ1 DNA unwinding, red fluorescence kinetic read. AID 2549. Potency, µM (top dose mostly 57.3 µM), for inactives: top-dose activity, negative = inhibition, usual class: inhibitors. hit rate 0.54% among 240,000. P46063;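 further: plate controls were vehicle for no effect and no enzyme for full effect; nearly all actives have a fitted effect of over 30% in size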
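RECQ1T1 50 nM; forked duplex (20 bp + 30-nt ss tails) 200 nM, ATP 2 mM final; pH 8.0, 2 mM MgCl2, 2.5 ug/ml poly(dI-dC); 15 min compound preincubation; discontinuous kinetic read over 2 h at RT.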
WRN inhibitor: WRN helicase (human) inhibition. Q14191. WRN helicase unwinding, fluorescent forked duplex, kinetic. Potency, µM (titrated, usually from 114 µM), for the others: at the highest dose activity change, negative = inhibition, usual class: inhibitors. hit rate 0.46% among 360,000. AID 651768; further: on the % scale 0 is the no-effect control and ±100 the full control effect; nearly all actives have a fitted effect of over 55% in size
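Primary qHTS, 1536-well format. 20 nM WRN + compound, 15 min RT; start with 100 nM forked fluorophore/quencher duplex, 2 mM ATP (final); kinetic read ex 525/em 598 nm.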
APE1 inh: inhibitors of human APE1 endonuclease; P27695; recombinant APE1, TAMRA/BHQ-2 abasic DNA cleavage fluorescence; Potency, µM (titrated, usually from 65.8 µM), for the others: top-dose activity change, negative = inhibition, most hits filed as inhibitors; hit rate 0.35% among 350,000; AID 2517;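 further: plate controls were vehicle for no effect and reference inhibitor for full effect; nearly all actives have a fitted effect of over 55% in size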
Target sequence (P27695 whole entry, looked up): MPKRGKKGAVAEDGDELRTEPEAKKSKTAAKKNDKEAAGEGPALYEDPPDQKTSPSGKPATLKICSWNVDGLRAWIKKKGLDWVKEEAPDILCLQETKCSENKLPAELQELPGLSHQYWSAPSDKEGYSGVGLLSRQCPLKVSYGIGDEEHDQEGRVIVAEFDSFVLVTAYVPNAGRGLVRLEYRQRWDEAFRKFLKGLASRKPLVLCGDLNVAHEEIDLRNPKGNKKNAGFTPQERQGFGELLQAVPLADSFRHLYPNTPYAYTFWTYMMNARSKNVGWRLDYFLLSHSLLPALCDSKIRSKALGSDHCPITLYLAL
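Endonuclease cleavage of a quenched abasic-site DNA duplex (50 nM) by APE1 (0.75 nM) was tracked by TAMRA dequenching. Compounds were preincubated with enzyme 15 min at room temperature; data normalized to buffer-only and DMSO wells plus NSC13755 control.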
BLM inh: inhibitors of human Bloom syndrome helicase BLM; Potency, µM (doses to about 56.1 µM), for the others: at the top dose activity change, negative = inhibition, hits mostly inhibitors; recombinant BLM DNA unwinding, fluorescence dequenching; hit rate 0.2% among 350,000; P54132;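 further: plate controls were vehicle for no effect and no enzyme for full effect; nearly all actives have a fitted effect of over 35% in size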
L3MBTL1 inh-2: L3MBTL1 binding inhibition validated; shares compounds with L3MBTL1 inh-1; L3MBTL1 methyl-lysine binding inhibition, biochemical qHTS; hit rate 91% among 500; Potency, µM, actives largely listed as inhibitors; AID 540279; further: nearly all actives have a fitted effect of over 70% in size
L3MBTL1 ctr: AlphaScreen signal inhibition, L3MBTL1 hit counter-screen; AlphaScreen counterscreen, signal inhibition; 500 tested, under 10 active; shares compounds with L3MBTL1 inh-1; Potency, µM (doses to about 57.1 µM), inactives show top-dose activity change, negative = inhibition, hits mostly inhibitors; further: 0% is about no effect
The depositor's hits bear a star; [ ] = dose if it differs, or a comment. Most compounds without a hit are left out; they make up all but 0.92% or so of the library. The call rests on the fitted dose curve; in most records, active means well fitted curve in the direction sought with a large enough effect; inconclusive means small, poorly fitted or top-dose-only effect, or another doubt; inactive means no such curve, though single readings can be large; an effect the other way counts as inactive or inconclusive. Potency means the concentration at half of the fitted maximal effect.

`CCCCN(C(=O)c1cccc(-n2cccc2)c1)c1c(N)n(CCC)c(=O)[nH]c1=O` gave L3MBTL1 inh-1 14µM*, WRN inhibitor 56µM*, APE1 inh -89%, L3MBTL1 inh-2 9.5* and L3MBTL1 ctr 7%.
Screening O=C(O)c1cc(-c2ccco2)nc2cc3ccccc3cc12 returned L3MBTL1 inh-1 10µM*, RECQ1 helicase 28µM*, WRN inhibitor inconclusive, APE1 inh inconclusive, BLM inh 23%, L3MBTL1 inh-2 0.84* and L3MBTL1 ctr -19%.
For CC(Cc1c[nH]c2ccccc12)C(=O)O (stereo unspecified) the results were L3MBTL1 inh-1 2µM*, RECQ1 helicase 35µM*, WRN inhibitor -5%[11.6 µM], APE1 inh inconclusive, BLM inh -7%, L3MBTL1 inh-2 3* and L3MBTL1 ctr 2%.
For COc1ccccc1N1CCN(C(=O)c2ccc3nc(-c4ccco4)c(-c4ccco4)nc3c2)CC1 the results were L3MBTL1 inh-1 28µM*, RECQ1 helicase -13%, WRN inhibitor -19%, APE1 inh inconclusive, BLM inh -8%, L3MBTL1 inh-2 19* and L3MBTL1 ctr -2%.
Screening Cc1sc(NC(=O)c2sc3nc4c(C)cccc4cc3c2N)c(C#N)c1C returned L3MBTL1 inh-1 18µM*, RECQ1 helicase inactive, WRN inhibitor inconclusive, APE1 inh -2%, BLM inh inconclusive, L3MBTL1 inh-2 6.7* and L3MBTL1 ctr -2%.
c1ccc2c(c1)OCC(c1nn3c(Cn4nnc5ccccc54)nnc3s1)O2 (stereo unspecified) was read as L3MBTL1 inh-1 35µM*, RECQ1 helicase -9%, WRN inhibitor -33%[57.1 µM], APE1 inh inconclusive, BLM inh -6%, L3MBTL1 inh-2 inconclusive and L3MBTL1 ctr 6%.
`CCCN(C(=O)c1cccc(-n2cccc2)c1)c1c(N)n(Cc2ccccc2)c(=O)[nH]c1=O` gave L3MBTL1 inh-1 10µM*, WRN inhibitor 50µM*, APE1 inh 6.7µM*, L3MBTL1 inh-2 4.7* and L3MBTL1 ctr 10%.
O=C1C=C(O)CC(c2ccco2)C1 (stereo unspecified) was read as L3MBTL1 inh-1 14µM*, RECQ1 helicase inconclusive, WRN inhibitor inconclusive, APE1 inh 3.2µM*, BLM inh 64%, L3MBTL1 inh-2 3* and L3MBTL1 ctr -20%.
`NC(=O)C1CCN(c2nc(-c3ccc(C(F)(F)F)cc3)cs2)CC1` gave APE1 inh 7%.
CCOC(=O)N1CCc2c(sc3c2C(=O)NC(c2cc(OC)c(OC)c(OC)c2)N3)C1 (stereo unspecified) was read as BLM inh 1%.
COc1ccc(S(=O)(=O)c2c(Nc3ccc(C)cc3C)sc(C(=O)c3ccc(F)cc3)c2N)cc1 was read as BLM inh -3%.
CC(C)C(=O)OCC(=O)[C@@]12OC(C3CCCCC3)O[C@@H]1CC1C3CCC4=CC(=O)C=C[C@]4(C)C3[C@@H](O)C[C@@]12C (stereo partly specified) was read as BLM inh -10%.
For Cc1ccnc2nc(C(=O)Nc3nc(-c4ccccn4)cs3)nn12 the results were L3MBTL1 inh-1 14µM*, RECQ1 helicase -26%, WRN inhibitor inconclusive, APE1 inh inconclusive, BLM inh -26%, L3MBTL1 inh-2 4.2* and L3MBTL1 ctr inconclusive.
For O=[N+]([O-])c1cc2nc(O)c(O)nc2cc1[N+](=O)[O-] the results were RECQ1 helicase 0%, APE1 inh -5% and BLM inh 0%.
